About 1,500 (0.48%) of roughly 310,000 compounds were called active.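 Rule for the calls: active = initial fluorescence not abnormally high and integrated response B-score, plate-corrected, over 3 SD above library mean; inactive = the rest.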 For the sample, actives were picked, then their nearest neighbours and some compounds at random.
target: High affinity choline transporter 1 (Homo sapiens) (UniProt Q9GZV3); assay: allosteric activators of human choline transporter – cell-based, membrane potential dye, choline EC20, primary screen (AID 488977); conditions: CHT-expressing cells, at 10 µM, LV-AA mutant CHT in HEK293 cells; hits give high values
Sequence (Q9GZV3 whole entry, looked up): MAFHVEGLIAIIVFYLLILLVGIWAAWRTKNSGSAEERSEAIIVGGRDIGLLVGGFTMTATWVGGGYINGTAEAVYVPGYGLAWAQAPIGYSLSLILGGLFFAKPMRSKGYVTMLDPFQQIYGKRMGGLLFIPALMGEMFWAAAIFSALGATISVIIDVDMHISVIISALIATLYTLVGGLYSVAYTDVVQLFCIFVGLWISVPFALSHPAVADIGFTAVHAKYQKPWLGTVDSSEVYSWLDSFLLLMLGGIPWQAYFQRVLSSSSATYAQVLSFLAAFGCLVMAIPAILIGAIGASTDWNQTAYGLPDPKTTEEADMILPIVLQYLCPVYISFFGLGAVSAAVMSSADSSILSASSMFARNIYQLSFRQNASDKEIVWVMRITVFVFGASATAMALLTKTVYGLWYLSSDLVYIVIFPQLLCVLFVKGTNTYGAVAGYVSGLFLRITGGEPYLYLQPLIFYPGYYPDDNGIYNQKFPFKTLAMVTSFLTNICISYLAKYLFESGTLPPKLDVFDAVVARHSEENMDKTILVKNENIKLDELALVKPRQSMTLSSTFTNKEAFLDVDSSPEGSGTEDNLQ

Structure (SMILES) | B-score
CCOc1ccc(C2c3[nH]c4ccccc4c3CCN2Cc2cn(CC)nc2C)cc1 (stereo unspecified) | inactive
COc1ccc2oc(C(=O)OCC(=O)N(CC(C)C)c3c(N)n(Cc4ccccc4)c(=O)[nH]c3=O)c(C)c2c1 | inactive
CCN1/C(=C/C(=S)Nc2ccccc2)Sc2ccccc21 | inactive
COc1ccc(C(=O)CN(C(=O)c2ccc(Cl)cc2)N2C(=O)c3ccccc3C2=O)cc1 | inactive
COc1ccccc1-c1nnc(-c2ccc(F)cc2)o1 | inactive
Cc1c(NC(=O)C(C)OC(=O)c2c3c(nc4ccccc24)CCC(C)C3)c(=O)n(-c2ccccc2)n1C (stereo unspecified) | inactive
CCCn1c(C)cc(-c2csc(NC(=O)CCc3nc4ccccc4c(=O)[nH]3)n2)c1C | inactive
CCN(CC)C(=O)N(CC)Cc1ccccc1 | inactive
Cc1ccc(CNC(=O)c2cc(-c3ccccc3C)n(CC3CC(c4cccc([N+](=O)[O-])c4)=NO3)n2)cc1 (stereo unspecified) | inactive
CCn1c(C)cc(=O)cc1-c1ccc(Cl)cc1 | inactive
CC1(C)CC[C@]2(C(=O)O)CC[C@]3(C)C(=CCC4[C@@]5(C)CC[C@H](O)C(C)(C)C5[C@H](O)C[C@]43C)[C@@H]2C1 (stereo partly specified) | inactive
O=S(=O)(O)Oc1c[nH]c2ccccc12 | inactive
COC(=O)c1ccc(SCc2ccccc2)nc1 | inactive
O=C(CCC(=O)c1cccs1)Nc1nc2ccccc2s1 | inactive
Cc1nc(N=C(N)N)nc2c(C)cccc12 | 7.11 (active)
Cc1cc(=O)oc2ccc(OCC(=O)O)cc12 | inactive
O=C(C[n+]1cc(-c2ccc(Cl)c(Cl)c2)n2c1CCC2)c1cccs1 | inactive
COC(=O)c1cc(OC)c(OC)cc1NC(=O)C1CCCO1 (stereo unspecified) | inactive
Cc1cc(O)c(Sc2ccccc2)c(=O)o1 | inactive
O=C(Nc1ccc(Cl)cn1)c1cnn2cccnc12 | inactive
CCN1C(=O)[C@@H]2[C@@H](c3ccc(-c4ccc(OC)cc4)c(OC)c3)N3CCC[C@@]3(C(=O)OC)[C@@H]2C1=O | inactive

Structure (SMILES) | B-score
Cc1ccc(-n2c(C)cc(/C=N\NC(=O)CC(=O)NC(C)C)c2C)cc1 | 11.1 (active)
CCCCOC(=O)Cn1c(=N)n(CCN(CC)CC)c2ccccc21 | inactive
COc1ccc(S(=O)(=O)N2CCCCCC2)cc1C(=O)N(C)Cc1cccc(OC)c1OC | inactive
O=C(Nc1ccc2c(c1)OCO2)c1ccc(N2C(=O)c3ccccc3C2=O)cc1 | inactive
CC(Sc1nc2ccccc2c(=O)n1Cc1ccco1)C(=O)c1ccccc1 (stereo unspecified) | 7.82 (active)
COC(=O)c1sc(C(F)(F)F)c(-c2ccccc2)c1S(=O)(=O)N(C)C | 9.76 (active)
O=C(COC(=O)Cc1c[nH]c2ccccc12)NCCc1ccccc1 | inactive
N=c1c2c3c(sc2ncn1CCCN1CCOCC1)CCCCC3 | 6.58 (active)
COc1ccc2sc(N(CCCN(C)C)C(=O)c3ccc(S(=O)(=O)N(C)C4CCCCC4)cc3)nc2c1 | inactive
CCCCN(C1CCS(=O)(=O)C1)S(=O)(=O)c1ccc(C(C)C)cc1 (stereo unspecified) | inactive
CN1CCN(c2nc(Nc3ccc(O)cc3)nc3ccccc23)CC1 | 6.97 (active)
COc1ccc(Cl)cc1NC(=O)CN(C)C(=O)c1cc2ccccc2cc1OC | inactive
Cc1ccc(S(=O)(=O)N2CCN(C(=O)Cc3sc(C)nc3-c3ccc(F)cc3)CC2)c(C)c1 | inactive
COc1cc(C(=O)NCC(=O)NCCSc2ccc(Br)cc2)cc(OC)c1OC | inactive
Cc1ccc(OCC(=O)Oc2ccccc2[N+](=O)[O-])cc1 | inactive
CCC(=O)c1ccc(N2CCN(C(=O)c3cc([N+](=O)[O-])ccc3F)CC2)c(F)c1 | inactive
CCCOc1ccccc1C1CC(=O)Nc2cc3c(cc21)OCO3 (stereo unspecified) | 7.15 (active)
COc1ccc(C(CNC(=O)c2cccc(NS(=O)(=O)c3ccc(C)c(F)c3)c2)N2CCCC2)cc1 (stereo unspecified) | inactive
C#CCOCCOCCOCCNc1nc(N2CCN(C(=O)CCCCCCCCCCNC(=O)Cn3cc(CCCCCN)nn3)CC2)nc(N2CCN(C(=O)CCCCCCCCCCNC(=O)[C@H](CO)n3cc(CCCSC)nn3)CC2)n1 | inactive
CN(C)C1=NC[C@H](Cc2ccccc2)N1CCc1ccc(F)cc1 | inactive
Cc1ccc(-c2cc(=O)[nH]c(NCc3ccccc3)n2)cc1 | inactive

Structure (SMILES) | B-score
Cn1c(=NC(=O)c2ccco2)sc2cccc(F)c21 | inactive
CC(OC(=O)CCCc1c[nH]c2ccccc12)C(=O)Nc1ccc(S(N)(=O)=O)cc1 (stereo unspecified) | inactive
C=CCOc1cccc(C2C(C(=O)c3ccc(C)o3)=C(O)C(=O)N2c2nnc(C)s2)c1 (stereo unspecified) | inactive
COc1cccc(CNC(=O)C(=O)NCCC2CCCCN2S(=O)(=O)c2ccc(C)cc2)c1 (stereo unspecified) | inactive
COc1ccc(C(=NN)c2ccc(OC)cc2)cc1 | inactive
Cc1ccc(-c2c[n+](CC(=O)Nc3ccccc3)c3n2CCC3)cc1 | inactive
CCOC(=O)c1cnc2sccn2c1=O | inactive
COc1ccc(NC(=O)CN(C)C(=O)CC2CCCCC2)cc1 | inactive
CCOC(=O)C(C)Sc1nc2ccccc2c(=O)n1CC1CCCCC1 (stereo unspecified) | inactive
O=[N+]([O-])c1ccc(N2CCNCC2)cc1NCc1cccnc1 | 6.95 (active)
CC1=CC(C)(C)N(C(=O)CSc2nccn2C)c2cc(C)ccc21 | inactive
CSc1ccccc1NC(=O)c1cnc2sc(C)cn2c1=O | inactive
Cc1cccc(-c2nc(Nc3ccc(O)cc3)c3ccccc3n2)c1 | inactive
Cc1cc(/C=N/NC(=O)CC2(C)OCCO2)c(C)n1-c1ccc(Cl)c(Cl)c1 | inactive
CCN1C(=S)N[C@@H](CCc2ccccc2)[C@H](C(=O)OC)[C@H]1C | inactive
CCCCn1c(N)c(N(CC(C)C)C(=O)c2ccc(-n3c(C)ccc3C)cc2)c(=O)[nH]c1=O | inactive
Cc1ccc(C)c(OCCC(=O)Nc2cccc(S(=O)(=O)N3CCCC3)c2)c1 | inactive
O=C(COC(=O)C1CCN(S(=O)(=O)c2ccc3c(c2)OCCO3)CC1)Nc1ccccc1OC(F)F | 6.95 (active)
Cc1cccn2c(=O)c3cc(C#N)c(=O)n(CCCN4CCOCC4)c3nc12 | 7.22 (active)

— PubChem BioAssay AID488977 (Johns Hopkins Ion Channel Center, 2010)
